# Measured values reported in PMC4336329 (PLoS ONE, 2015).
# Screen size: about 310,000 compounds; about 14,000 (4.5%) showed an effect of 50% or more. Effects have a minus sign here. The list comes from a sample in which strong results are over-represented; it also holds similar structures and randomly drawn compounds.
# Biological target: human ether-à-go-go-related gene (hERG) potassium channel (human, UniProt Q12809)
# Assay: primary screen, population patch clamp on CHO cells stably expressing hERG; higher = less effect of the substance
# 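Further: peak tail current of the secondary pulse compared with the same well before compound.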
# Chain of human ether-à-go-go-related gene (hERG) potassium channel (Q12809 whole entry, looked up): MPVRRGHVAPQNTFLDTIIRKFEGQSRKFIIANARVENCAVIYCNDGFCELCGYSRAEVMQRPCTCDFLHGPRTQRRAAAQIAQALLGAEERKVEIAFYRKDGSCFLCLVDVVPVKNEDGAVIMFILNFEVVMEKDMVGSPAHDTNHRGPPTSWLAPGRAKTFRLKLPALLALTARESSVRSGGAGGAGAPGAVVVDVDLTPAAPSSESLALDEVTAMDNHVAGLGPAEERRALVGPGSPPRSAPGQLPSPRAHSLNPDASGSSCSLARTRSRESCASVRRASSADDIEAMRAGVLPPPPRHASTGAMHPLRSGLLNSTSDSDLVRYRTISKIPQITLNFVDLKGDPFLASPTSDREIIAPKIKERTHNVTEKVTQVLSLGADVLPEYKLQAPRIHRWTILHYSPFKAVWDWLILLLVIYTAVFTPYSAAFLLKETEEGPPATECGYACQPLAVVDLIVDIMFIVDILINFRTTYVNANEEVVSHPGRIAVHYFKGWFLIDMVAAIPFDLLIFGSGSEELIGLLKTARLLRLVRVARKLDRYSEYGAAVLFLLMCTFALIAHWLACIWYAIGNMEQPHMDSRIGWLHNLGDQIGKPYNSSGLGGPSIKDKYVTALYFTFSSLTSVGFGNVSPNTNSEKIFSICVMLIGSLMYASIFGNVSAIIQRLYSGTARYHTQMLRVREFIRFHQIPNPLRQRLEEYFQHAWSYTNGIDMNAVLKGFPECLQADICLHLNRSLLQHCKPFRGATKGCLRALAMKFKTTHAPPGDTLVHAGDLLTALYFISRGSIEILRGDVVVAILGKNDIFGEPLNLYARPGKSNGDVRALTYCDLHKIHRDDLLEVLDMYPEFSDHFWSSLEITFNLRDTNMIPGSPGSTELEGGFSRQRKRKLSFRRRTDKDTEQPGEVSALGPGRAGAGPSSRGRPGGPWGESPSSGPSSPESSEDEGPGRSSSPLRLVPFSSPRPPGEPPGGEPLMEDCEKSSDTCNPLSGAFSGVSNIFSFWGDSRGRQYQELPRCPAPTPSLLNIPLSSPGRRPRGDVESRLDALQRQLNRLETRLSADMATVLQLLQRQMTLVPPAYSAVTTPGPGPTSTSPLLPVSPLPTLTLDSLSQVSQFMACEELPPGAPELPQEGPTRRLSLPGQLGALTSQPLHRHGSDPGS
row,SMILES,"hERG current change (%, negative = inhibition) at 10uM [%]"
1,CCN1CCN(c2ccc(S(=O)(=O)N3CCCCC3)cc2NC(=O)/C=C/c2ccc(OC)c(OC)c2)CC1,-31.4
2,COc1ccccc1CN1CCc2c([nH]c3ccccc23)C1,-23
3,Cn1cc(-c2ccccc2C(N)=O)c(=O)c2ccccc21,5.37
4,CCn1cc(CN2CCC(n3nccc3NC(=O)c3cccc(F)c3)CC2)c(C)n1,-2.72
5,Cc1nn2c(N)c(C#N)cnc2c1-c1ccc(Cl)cc1,-0.156
6,O=C(Nc1ccc(SC(F)F)cc1)c1ccc2nccnc2c1,-17.1
7,COc1cccc(S(=O)(=O)Nc2ccc(C(=O)NCc3ccco3)cc2)c1,3.01
8,COCCNC(=O)c1ccccc1NS(=O)(=O)c1ccc(Br)s1,0.678
9,Cc1ccccc1S(=O)(=O)Cc1ccc(C(=O)NCCN(Cc2ccccc2)C(C)C)o1,-55.6
10,CCOC(=O)N1CCN(S(=O)(=O)c2cc(-c3nn4c(C)nnc4c4ccccc34)ccc2C)CC1,-29
11,COc1ccccc1NC(=O)NCC(c1ccco1)N1CCCCC1 (centres unmarked),14.8
12,COc1ccc(Nc2ccc([N+](=O)[O-])cc2[N+](=O)[O-])cc1,-32.5
13,Cc1cccn2c(CN(C)C3CCOC3)c(C(=O)N3CCCCC3)nc12 (centres unmarked),32.3
14,CCOC(=O)c1[nH]c2ccc(F)cc2c1NC(=O)CCN1CCOCC1,3.03
15,COc1ccc(C(=O)OCC(=O)NCC2CCCO2)cc1[N+](=O)[O-] (centres unmarked),2.12
16,O=C(COC(=O)c1ccccc1NS(=O)(=O)c1cccs1)NCC12CC3CC(CC(C3)C1)C2,5.15
17,CCN(CC)C(=O)CSc1nc2ccccc2c(=O)[nH]1,12.5
18,O=C(NCCN1CCN(C(=O)c2cccs2)CC1)C(=O)Nc1ccc(Br)cc1,-73.7
19,COCCCn1c(SCC(=O)NC2CCCCC2)nnc1-c1ccncc1,19.8
20,COc1ccc(CCNC2CC(=O)N(CCc3ccccc3)C2=O)cc1OC (centres unmarked),0.286
21,Nc1c(-c2ccccc2)c(CSc2nc3ccccc3[nH]2)nn1-c1cccc(Cl)c1,-3.15
22,COc1ccc(CNc2ccc3c(c2)ncn3C)cc1OC,15.8
23,FC(F)(F)c1cccc(Cc2noc(CN3CCCC(CN4CCCC4)C3)n2)c1 (centres unmarked),-45.5
24,CCOC(=O)C1CCN(S(=O)(=O)c2ccc3c(c2)CCN3C(=O)C2CCC2)CC1,14.1
25,COc1ccc(-c2cc(C(=O)NC3CC3)c3ccccc3n2)cc1,-64.5

row,SMILES,"hERG current change (%, negative = inhibition) at 10uM [%]"
1,CCN(CC)C(=O)CSc1nc2cc(OC)c(OC)cc2c(=O)n1Cc1ccc(Cl)cc1,-77
2,COc1ccc(C)c2sc(N(CCCN(C)C)C(=O)c3ccc4c(c3)OCCO4)nc12.Cl,-75.6
3,OCC1OC(n2cnc3ccccc32)CC1O (centres unmarked),10.8
4,O=C(c1ccco1)N1CCC(c2nc(-c3ccccc3Cl)no2)CC1,-11.5
5,COC(=O)c1ccc(CN2CCCC(CO)(Cc3ccc(F)cc3F)C2)cc1 (centres unmarked),-42.3
6,COc1ccccc1CN1CCN(Cc2nc(-c3ccc(C)cc3)oc2C)CC1,-58.8
7,CCOc1ccc2nc(NC(=O)CN3CCN(C)CC3)sc2c1,-15.7
8,Brc1ccc(-c2csc3[n+]2CCCCC3)cc1.[Br-],-6.25
9,COc1ccc(/C=C/C(=O)NCCNC(=O)c2ccccc2)cc1OC,-8.61
10,O=C(c1ccc(Br)o1)N1CCN(c2ccc3nnc(-c4ccccc4)n3n2)CC1,-79.1
11,CCOC(=O)Cc1csc(NC(=O)NC2(C(F)(F)F)Oc3ccccc3O2)n1,5.19
12,Cl.O=C(CCCN1CCC(c2ccccc2)C1)c1ccc2c(c1)OCCO2 (centres unmarked),-70.3
13,CCCCN1CC[C@H]2C=CC[C@@H](C(=O)NCc3ccc(OC)cc3)[C@H]2C1=O,2.71
14,CCC(C)NC(=O)c1cn(CC)c2ccc(S(=O)(=O)N(C)C)cc2c1=O (centres unmarked),1.45
15,O=C(OCC(=O)N1CCCc2ccccc21)c1ccc(Cl)nc1,-3.94
16,COc1ccc(C(=O)N2CCN(c3cccc(Cl)c3)CC2)cc1S(=O)(=O)NC1CC1,-63.5
17,Cc1ccccc1N1CC(C(=O)Nc2ccc(S(=O)(=O)N3CCCC3)cc2)CC1=O (centres unmarked),3.59
18,COc1ccc(CCNC(=O)C2CCN(S(=O)(=O)c3ccc(-n4cnnn4)cc3)CC2)cc1OC,-13
19,CCCn1c(=N)n(CCOc2ccc(OC)cc2)c2ccccc21,-59.5
20,Cc1cc(NC(=O)CSc2ccc(Cl)cc2)no1,-3.36
21,COc1ccc(CNC(=O)c2cccnc2Sc2ccc(C)c(C)c2)cc1,3.63
22,COc1ccc(-c2cn(Cc3ccc(C(N)=O)cc3)c(CCN)n2)cc1,-13.9
23,O=C(c1ccc(N2CCN(C3CC(=O)N(c4ccc(F)cc4)C3=O)CC2)cc1)c1cccnc1 (centres unmarked),-50.6
24,CCCNCC1C(Oc2ccc(Cl)cc2)C(=O)N1c1ccccc1C (centres unmarked),-48.6
25,Cc1nc2ccccc2nc1CSc1nncs1,5.39

row,SMILES,"hERG current change (%, negative = inhibition) at 10uM [%]"
1,CC(Sc1nnc(-c2cccs2)n1-c1ccccc1)C(=O)NCc1ccc2c(c1)OCO2 (centres unmarked),-74.8
2,Br.Cc1ccc(C)c(C(=O)Cn2c(NCCO)nc3ccccc32)c1,6.12
3,CCN(Cc1ccccc1)C(=O)CN1C(=O)NC(CC)(c2ccc(F)cc2)C1=O (centres unmarked),-7.55
4,COC(=O)c1ccc(CSc2nc3sc(C)c(C)c3c(=O)[nH]2)cc1,0.764
5,C/C(=N/NC(=O)CN1CCN(Cc2ccccc2Cl)CC1)c1cccnc1,-10.4
6,Cc1ccc(C(=O)N2CCN(c3ncccn3)CC2)cc1,12.6
7,O=C(O)/C=C/c1ccc2ccccc2n1,2.35
8,CN1N=C(C(=O)N2CCCC(N3CCN(c4ccc(F)cc4)CC3)C2)CCC1=O (centres unmarked),2.78
9,Cc1ccc(C2=NS(=O)(=O)N(C)C(C(=O)NCc3ccccc3)=C2)cc1,-0.52
10,O=C(c1ccc(S(=O)(=O)c2ccccc2Cl)c([N+](=O)[O-])c1)N1CCCCCC1,-11
11,COc1ccc(C2C(C#N)=C(N)Oc3n[nH]c(C)c32)cc1Cn1nnc2ccccc21 (centres unmarked),-8.03
12,COc1ccc2ccccc2c1/C=N/N1C(=O)CSC1=S,16.7
13,Cc1ccc(NS(=O)(=O)c2ccc(-n3cccn3)cc2)c(C)c1,22.8
14,O=C(COC(=O)CCNS(=O)(=O)c1ccccc1)Nc1ccc(OC(F)F)cc1,-60.3
15,CCCNC(=O)Cc1ccsc1,9.93
16,Cc1cc(Cl)ccc1OCCCC(=O)N1CCN(C(=O)c2ccco2)CC1,-74.5
17,O=[N+]([O-])c1ccc(Cl)cc1,10.9
18,O=C1CC(c2ccccc2)CC(O)=C1C=NCCN1CCN(Cc2ccccc2)CC1 (centres unmarked),-63.1
19,Cc1cc(C(=O)C(C)Sc2cccc[n+]2[O-])c(C)n1-c1ccc(Cl)cc1 (centres unmarked),-12.8
20,Cc1ccc(NC(=O)CCn2cnc3cc(C)c(C)cc32)cc1,-8.26
21,CC(C)(C)S(=O)(=O)c1nc2ccccc2s1,6.74
22,CCOc1cc(NC2CS(=O)(=O)CC2O)c(OCC)cc1NC(=O)c1ccccc1 (centres unmarked),5.95
23,COCC(=O)N1CCC(n2nnc3cc(C(F)(F)F)ccc32)CC1,-22
24,O=C(c1ccc(COc2ccccc2Cl)o1)N1CCCC1,-23.6
25,O=C(Cn1ncc2c3ccccc3n(Cc3ccc(F)cc3)c2c1=O)N1CCN(c2ncccn2)CC1,-16.2

row,SMILES,"hERG current change (%, negative = inhibition) at 10uM [%]"
1,COc1ccc(C2SCC(=O)N2CCc2ccc(OC)c(OC)c2)cc1 (centres unmarked),-31.3
2,COC(=O)c1ccccc1NC(=O)CN1CCN(C(=O)c2ccco2)CC1,-51.6
3,CCN(CC)S(=O)(=O)c1cccc(C(=O)NCCCN2CCOCC2)c1,9.9
4,CC(C)[C@H](NC(=O)c1cc2cc(Cl)ccc2n1C)C(=O)N[C@@H](C(=O)O)c1ccccc1,15.9
5,Oc1ccccc1C1=Nc2ncnn2C(c2ccc(F)cc2)C1 (centres unmarked),-80.8
6,CC(=O)Oc1ccc(N2C(=O)CCC2=O)cc1,16
7,N#CC(c1cccc(C(F)(F)F)c1)(c1ncc(C(F)(F)F)cc1Cl)N1CCOCC1 (centres unmarked),4.46
8,Cc1ccc(-c2csc3nc[nH]c(=S)c23)cc1C,27.5
9,CCN(C(=O)c1cc2c(=O)n3ccccc3nc2n1C)C1CCCCC1,6.65
10,CC(NC(=O)C1CCN(C(=O)[C@@H]2Cc3ccccc3CN2C(=O)OC(C)(C)C)CC1)c1ccccc1 (some centres unmarked),14
11,Cl.Nc1ncnc2nc[nH]c12,4.95
12,COc1ccc(C(=O)C2CCCN(Cc3cccn3-c3ccccn3)C2)c(C)c1 (centres unmarked),-78.9
13,Cc1ccccc1OCCNc1cc(N2CC(C)NC(C)C2)ccc1[N+](=O)[O-] (centres unmarked),-12.3
14,CCOC(=O)Cc1csc(NC(=O)/C=C/c2ccc(Cl)cc2)n1,-9.29
15,CCOP(=O)(OCC)C(Nc1cccc([N+](=O)[O-])c1)c1ccccc1 (centres unmarked),-18.4
16,CCOC(=O)c1c(NC(=O)C(NCCN(C)C)c2ccccc2)sc2c1CCCC2 (centres unmarked),-73.2
17,CCCSc1nc(C)c2cc(C)cc(C)c2n1,10.9
18,COCCN(C(=O)c1cccc(N2C(=O)CCC2=O)c1)c1nc(-c2ccc([N+](=O)[O-])cc2)cs1,-50.2
19,Cc1ccc(C2=NN(C(=O)CSc3nnnn3C)C(c3ccco3)C2)cc1 (centres unmarked),17.1
20,NC(=O)C1CCN(c2ccnc3cc(Cl)ccc23)CC1,-51.6
21,COCCNC(=O)Cn1cnc2ccc(S(=O)(=O)N3CCC(C)CC3)cc2c1=O,-15.1
22,COc1cccc(-c2nc(CS(=O)(=O)CC(=O)Nc3cc(C)ccc3C)c(C)o2)c1,7.02
23,CCOC(=O)CN(C(=O)Cn1nnc(-c2ccc(C)cc2)n1)C(CC)C(=O)NC1CCCC1 (centres unmarked),-8.67
